Results as given in PubChem BioAssay (NCI).
The panel holds about 83,000 compounds, 20% with a hit somewhere; the sample as a whole holds those more often.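 48-hour exposure, single concentration, 96-well plates; percent growth endpoint where 0 means no net growth. Active: below 10.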 A number with no mark means an inactive call. Activity calls are given as the source filed them.

Key:
Assay in all cases: NCI-60 one-dose screen, 48 h (100 = growth as untreated, 0 = no growth, -100 = all killed)
Settings in all cases: 10 µM unless noted
[1] = tested on: NCI-H23 lung
[2] = tested on: NCI-H226 lung
[3] = tested on: NCI-H322M lung
[4] = tested on: HOP-62 NSCLC
[5] = tested on: NCI-H460 lung
[6] = tested on: HOP-92 NSCLC
[7] = tested on: NCI-H522 lung
[8] = tested on: A549/ATCC NSCLC
[9] = tested on: 786-0 renal
[10] = tested on: COLO 205 colon

Structure (SMILES) | growth [1] | growth [2] | growth [3] [%] | growth [4] | growth [5] | growth [6] | growth [7] | growth [8] | growth [9] | growth [10]
CC(=S)Nc1ccccc1 | 95.7% | 89.3% | 104 | 82.2% | 97.3% | 90.7% | 88.2% | 79.6% | 104% | 99.8%
S=c1[nH]nc(Cn2c3ccccc3c3ccncc32)o1 | 107% | 107% | 106 | 95.1% | 100% | 109% | 91.3% | 90.7% | 99.2% | 104%
COc1ccc2c(c1)nnc1c3cccnc3[nH]c21 | 25.5% | 19.7% | 43.3 | 6.44% (active) | -49.4% (active) | -36.5% (active) | -34.4% (active) | 40.8% | -37.2% (active) | -62.3% (active)
Cc1ccc(/C=C2/C(=O)Nc3cc(Cl)c(-c4csc(N)n4)cc32)cc1 | 75% | 80.8% | 81.4 | 71.7% | 81.1% | 79.4% | 33.7% | 74.1% | 87.8% | 82.1%
COc1ccc(C(=O)NC(=O)Nc2ccc3c(c2)NC(=O)/C3=C\c2[nH]c(C)c(C(=O)O)c2C)cc1 | 18.1% | 83.9% | 94.2 | 96.2% | 100% | -1.09% (active) | 7.54% (active) | 98% | 16.8% | 88.1%
OCc1cnccc1NC12CC3CC(CC(C3)C1)C2 | 102% | 95.4% | 103 | 101% | 100% | 86.2% | 86.1% | 96% | 101% | 91.1%
NC(CSC(c1ccccc1)(c1ccccc1)c1ccc(F)cc1)C(=O)O (stereo not given) | 14.4% | 61.8% | 28.7 | -28.7% (active) | 2.02% (active) | -24.3% (active) | -59.1% (active) | 11.7% | -50.8% (active) | 5.57% (active)
Cc1nssc1=S | 91.5% | 99.6% | 85.2 | 107% | 109% | 59.9% | 82.6% | 111% | 95.3% | 91.2%
Cc1cn(-c2cc(C(=O)Nc3cccc(-n4ccc5c(NC(=O)c6ccccc6)nccc54)c3)cc(C(F)(F)F)c2)cn1 | 22.5% | 33.8% | 32.9 | 31.5% | -13.3% (active) | -6.29% (active) | -7.45% (active) | -19% (active) | -70.6% (active) | -20.1% (active)
COc1ccc(Cl)cc1NC(=O)c1cc2c([nH]1)-c1nc(NC(=O)C(C)C)sc1CC2 | 83.5% | 79.5% | 92.8 | 75.3% | 106% | 90% | 63.7% | 91.1% | 105% | 102%
COC(OC)C1(c2ccccc2)NC(=O)NC1=O (stereo not given) | 112% | 113% | 108 | 103% | 115% | 104% | 79.8% | 95.9% | 108% | 119%
COc1ccc(-c2nnc(SCC(=O)N3CCN(c4cc5c(cc4F)c(=O)c(C(=O)O)cn5C4CC4)CC3)o2)cc1OC | 101% | 103% | 96.2 | 67% | 104% | 51.6% | 88.6% | 101% | 69.3% | 74.1%
COc1cc(-c2nc3ccccc3s2)ccc1OCc1nc2n(n1)S(=O)(=O)c1ccccc1N2c1ccccc1 | 109% | 95.7% | 92.9 | 88.2% | 110% | 70.8% | 85.4% | 110% | 95.1% | 113%
Cc1cccc(NCS(=O)(=O)O)c1 | 99.5% | 97.1% | 106 | 92.4% | 105% | 99.4% | 90.9% | 75% | 103% | 103%
C[C@]12O[C@H]1[C@H](O)c1c(cc(O)c3c1C(=O)c1cccc(O)c1-3)C2=O | 99% | 85.7% | 102 | 96.5% | 99.1% | 101% | 87.8% | 92.9% | 104% | 106%
COc1cc2ncnc(Oc3ccc(NC(=O)Nc4ccc(C5(C#N)CCCC5)cc4)c4ccccc34)c2cc1OC | 47.6% | 80.3% | 66.7 | 41.5% | 19.3% | -39.8% (active) | 37.8% | 25.6% | -40.7% (active) | 82.5%
COc1ccc(C2=NN(C(=O)COc3ccc(Cl)cc3)C(O)(c3cc(F)c(Cl)cc3Cl)C2)cc1 (stereo not given) | 96.3% | 109% | 83.4 | 61.8% | 109% | 39.4% | 79.5% | 96.4% | 82% | 101%
COc1cc(NC(C)CCCN2C(=O)c3ccccc3C2=O)c2nc(C)ccc2c1OC (stereo not given) | 87.9% | 96.4% | 76.2 | 95.1% | 103% | 53.5% | 82% | 94.8% | 97.5% | 99.3%
O=S(c1ccccc1)c1ccc2nnnn2n1 (stereo not given) | 100% | 103% | 98.7 | 108% | 103% | 101% | -17.6% (active) | 99.9% | 104% | 98%
COc1ccc(C2CC(c3cc(Cl)c(C)cc3OC)=NN2c2ccc(S(N)(=O)=O)cc2)cc1OC (stereo not given) | 75.8% | 81.3% | 104 | 87.8% | 89.8% | 101% | 74.3% | 73.2% | 92.3% | 101%
O=C(Nc1cccc(-n2ccc3c(NC(=O)c4ccccc4)nccc32)c1)Nc1ccc(Cl)c(C(F)(F)F)c1 | 13% | 21.7% | 39.5 | 33.4% | -0.783% (active) | 2.86% (active) | -51.5% (active) | 9.59% (active) | -14.8% (active) | -51.6% (active)
COc1ccc(C(=O)Cn2cnc3c(Nc4cc(C(=O)Nc5ccc(N6CCN(CCO)CC6)cc5)ccc4C)ncnc32)cc1 | 98.2% | 96.9% | 101 | 97.3% | 108% | 121% | 87.8% | 108% | 98.5% | 104%
C#CC(=O)/C=C/CCCCCCC#CC(=O)CCC(=O)C#CCCCCCC/C=C/C(=O)C#C | 15% | 122% | 93.5 | 61.2% | 80% | -42.3% (active) | -78.6% (active) | 87.8% | -46.9% (active) | -0.795% (active)
CS(=O)(=O)OCC(COS(C)(=O)=O)C(c1ccccc1)c1ccccc1 | 96.9% | 103% | 97.9 | 91.2% | 110% | 85.2% | 95.4% | 92.3% | 99.4% | 124%
O=C(O)c1ccc(-n2cc(/C=N/Nc3ccc(F)cc3)c(-c3cccc(C(F)(F)F)c3)n2)cc1 | 81% | 92.5% | 76.5 | 96.1% | 81.6% | 95.9% | 36.3% | 65.7% | 79.9% | 105%
CCn1c(SC)nnc1-c1cc2c([nH]c3ccccc32)c(-c2cccc(O)c2)n1 | 39.8% | 51.3% | 50.1 | 18.3% | 9.54% (active) | -1.11% (active) | 5.8% (active) | 26.5% | 1.6% (active) | 87.7%
C=C1C(=O)O[C@H]2[C@H]1CC/C(COC(=O)c1ccc3ccccc3c1)=C\CC[C@@]1(C)O[C@@H]21 | 2.6% (active) | -82.3% (active) | 45 | -29.2% (active) | 8.67% (active) | -73.3% (active) | -77.3% (active) | -52.7% (active) | -85.1% (active) | -71.1% (active)
